# PubChem BioAssay (Tox21)
# Records with an inconclusive call do not appear. Where a call stands in place of a potency, no number is given. Calls of active or inactive are those of the source. Calls follow the shape of the dose curve; as a rule, active = well fitted curve in the direction sought with a large enough effect in the repeat runs; inconclusive = weak or mixed curves; inactive = no such curve, though single readings can be large; an effect the other way counts as inactive or inconclusive.
# System: not listed separately
# Experiment: qHTS assay to identify aromatase inhibitors - cell viability counter screen (AID 743084);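 also: cells stimulated with testosterone during compound exposure; nearly all actives have a fitted effect of over 55% in size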
# Details: MCF-7 aro ERE viability, CellTiter-Fluor, 24 h; series mostly up to 70.3 µM
# Potency is read from the fitted curve at half-maximal effect.
row,Compound,Potency
1,O=S1(=O)OC(c2cc(Br)c(O)c(Br)c2)(c2cc(Br)c(O)c(Br)c2)c2ccccc21,25 µM (active)
2,C[C@H]1CNCCc2ccc(Cl)cc21,inactive
3,CCOC(=O)[C@]1(c2ccccc2)Oc2ccccc2[C@@H]1N,inactive
4,O=C(O)C(F)(F)C(F)(F)C(F)(F)C(F)(F)C(F)(F)C(F)(F)C(F)(F)C(F)(F)C(F)(F)C(F)(F)F,inactive
5,Cc1cc(=O)[nH]o1,inactive
6,Nc1nc(=S)[nH][nH]1,inactive
7,CC(C)=CCOc1c2occc2cc2ccc(=O)oc12,inactive
8,COc1cc(Cl)c(OC)cc1Cl,inactive
9,CC1(C)[C@H](C=C(Cl)Cl)[C@@H]1C(=O)O[C@@H](C#N)c1cccc(Oc2ccccc2)c1,inactive
10,COC(=O)C(C)N(C(=O)Cc1ccccc1)c1c(C)cccc1C (configuration not stated),inactive
11,CC[C@H]1C[C@H]2[C@@H]3CCC4=CC(=O)CC[C@@H]4[C@H]3CC[C@]2(C)[C@H]1O,inactive
12,O=C(O)C1(c2ccc3c(c2)OC[C@H](Cc2ccc(-c4ccccc4)cc2)[C@H]3O)CCCC1,inactive
13,COc1nn(C(=O)NS(=O)(=O)c2ccccc2OC(F)(F)F)c(=O)n1C,inactive
14,c1ccc(CN2CCNCC2)cc1,inactive
15,CC(C)N(CCC(C(N)=O)(c1ccccc1)c1ccccn1)C(C)C (configuration not stated),inactive
16,O=C(CBr)OCc1ccccc1,inactive
17,CN1C(=O)C(O)N=C(c2ccccc2)c2cc(Cl)ccc21 (configuration not stated),inactive
18,C=CCC1([C@H](C)CCC)C(=O)NC(=O)NC1=O,inactive

row,Compound,Potency
1,CCCCC(CC)COP(=O)(Oc1ccccc1)Oc1ccccc1 (configuration not stated),inactive
2,COP(=S)(OC)Oc1cc(Cl)c(I)cc1Cl,inactive
3,[CH3][Sn]([CH3])([Cl])[Cl],inactive
4,C(=NC1CCCCC1)=NC1CCCCC1,inactive
5,Clc1cccc2ccccc12,inactive
6,CO/C=C(/C(=O)OC)c1ccccc1COc1cccc(C(F)(F)F)n1,61.1 µM (active)
7,O=C(CBr)c1ccccc1,inactive
8,CC1(C)CCC(Cc2ccc(Cl)cc2)C1(O)Cn1cncn1 (configuration not stated),inactive
9,O=NN1CCCCCC1,inactive
10,CCCCN(N=O)C(=N)N[N+](=O)[O-],inactive
11,Nc1ccc(N=Nc2ccc(-c3ccc(N=Nc4c(S(=O)(=O)O)cc5cc(S(=O)(=O)O)c(N=Nc6ccccc6)c(O)c5c4N)cc3)cc2)c(N)c1,31.3 µM (active)
12,CC(C)(C)c1cc([N+](=O)[O-])cc([N+](=O)[O-])c1O,17.2 µM (active)
13,COCCOCCO,inactive
14,CCC(COC(=O)c1cc(OC)c(OC)c(OC)c1)(c1ccccc1)N(C)C (configuration not stated),inactive
15,C=CC(=O)OC,inactive
16,CC(C)(C)C(O)C(Oc1ccc(Cl)cc1)n1cncn1 (configuration not stated),inactive
17,CCCCCCCCCCOC(=O)c1ccccc1C(=O)OCCCCCCCCCC,inactive
18,C=CCN1CC[C@]23c4c5ccc(O)c4O[C@H]2C(=O)CC[C@@]3(O)[C@H]1C5,inactive

# Target: Aryl hydrocarbon receptor (Homo sapiens) (UniProt P35869)
# Experiment: qHTS assay to identify small molecule that activate the aryl hydrocarbon receptor (AhR) signaling pathway (AID 743085); also: nearly all actives have a fitted effect of over 15% in size
# Details: HepG2 AhR-luc (HG2L7.5c1), luciferase, 24 h; series mostly up to 70.3 µM
# Outline: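 A multiplexed format paired cell viability (CellTiter-Fluor fluorescence) with AhR-dependent luciferase output (ONE-Glo luminescence) in the same wells of HepG2 DRE-luc cells after 24 h compound exposure at 37C.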
# Aryl hydrocarbon receptor (Homo sapiens), sequence (P35869 whole entry, looked up): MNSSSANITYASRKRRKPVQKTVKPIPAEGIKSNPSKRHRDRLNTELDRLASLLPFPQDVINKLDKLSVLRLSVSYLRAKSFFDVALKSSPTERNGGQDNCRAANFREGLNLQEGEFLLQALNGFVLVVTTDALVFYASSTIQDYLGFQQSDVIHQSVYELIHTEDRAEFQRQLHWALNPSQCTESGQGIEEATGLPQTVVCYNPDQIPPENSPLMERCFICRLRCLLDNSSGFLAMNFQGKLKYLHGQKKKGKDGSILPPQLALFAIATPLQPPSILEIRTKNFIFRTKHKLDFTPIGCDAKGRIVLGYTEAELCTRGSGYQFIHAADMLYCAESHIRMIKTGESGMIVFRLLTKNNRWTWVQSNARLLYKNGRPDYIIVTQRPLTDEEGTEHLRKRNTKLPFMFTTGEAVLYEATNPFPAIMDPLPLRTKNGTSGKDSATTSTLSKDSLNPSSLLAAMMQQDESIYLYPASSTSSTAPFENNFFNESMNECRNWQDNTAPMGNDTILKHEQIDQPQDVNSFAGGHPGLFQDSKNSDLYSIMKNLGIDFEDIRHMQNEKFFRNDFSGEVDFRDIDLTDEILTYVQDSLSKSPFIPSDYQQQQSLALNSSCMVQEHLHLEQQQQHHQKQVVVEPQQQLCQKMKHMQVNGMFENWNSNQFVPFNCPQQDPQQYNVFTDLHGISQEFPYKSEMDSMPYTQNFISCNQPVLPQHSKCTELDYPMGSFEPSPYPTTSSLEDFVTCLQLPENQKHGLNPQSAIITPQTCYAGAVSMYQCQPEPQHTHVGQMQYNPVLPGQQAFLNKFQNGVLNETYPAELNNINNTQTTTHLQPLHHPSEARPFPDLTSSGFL
row,Compound,Potency
1,O=S1(=O)OC(c2cc(Br)c(O)c(Br)c2)(c2cc(Br)c(O)c(Br)c2)c2ccccc21,inactive
2,C[C@H]1CNCCc2ccc(Cl)cc21,inactive
3,CCOC(=O)[C@]1(c2ccccc2)Oc2ccccc2[C@@H]1N,inactive
4,O=C(O)C(F)(F)C(F)(F)C(F)(F)C(F)(F)C(F)(F)C(F)(F)C(F)(F)C(F)(F)C(F)(F)C(F)(F)F,inactive
5,Cc1cc(=O)[nH]o1,inactive
6,Nc1nc(=S)[nH][nH]1,inactive
7,CC(C)=CCOc1c2occc2cc2ccc(=O)oc12,3.76 µM (active)
8,COc1cc(Cl)c(OC)cc1Cl,inactive
9,CC1(C)[C@H](C=C(Cl)Cl)[C@@H]1C(=O)O[C@@H](C#N)c1cccc(Oc2ccccc2)c1,inactive
10,COC(=O)C(C)N(C(=O)Cc1ccccc1)c1c(C)cccc1C (configuration not stated),inactive
11,CC[C@H]1C[C@H]2[C@@H]3CCC4=CC(=O)CC[C@@H]4[C@H]3CC[C@]2(C)[C@H]1O,inactive
12,O=C(O)C1(c2ccc3c(c2)OC[C@H](Cc2ccc(-c4ccccc4)cc2)[C@H]3O)CCCC1,inactive
13,COc1nn(C(=O)NS(=O)(=O)c2ccccc2OC(F)(F)F)c(=O)n1C,inactive
14,c1ccc(CN2CCNCC2)cc1,inactive
15,CC(C)N(CCC(C(N)=O)(c1ccccc1)c1ccccn1)C(C)C (configuration not stated),inactive
16,O=C(CBr)OCc1ccccc1,inactive
17,CN1C(=O)C(O)N=C(c2ccccc2)c2cc(Cl)ccc21 (configuration not stated),inactive
18,C=CCC1([C@H](C)CCC)C(=O)NC(=O)NC1=O,inactive

row,Compound,Potency
1,CCCCC(CC)COP(=O)(Oc1ccccc1)Oc1ccccc1 (configuration not stated),inactive
2,COP(=S)(OC)Oc1cc(Cl)c(I)cc1Cl,24.3 µM (active)
3,[CH3][Sn]([CH3])([Cl])[Cl],inactive
4,C(=NC1CCCCC1)=NC1CCCCC1,inactive
5,Clc1cccc2ccccc12,inactive
6,CO/C=C(/C(=O)OC)c1ccccc1COc1cccc(C(F)(F)F)n1,inactive
7,O=C(CBr)c1ccccc1,inactive
8,CC1(C)CCC(Cc2ccc(Cl)cc2)C1(O)Cn1cncn1 (configuration not stated),inactive
9,O=NN1CCCCCC1,inactive
10,CCCCN(N=O)C(=N)N[N+](=O)[O-],inactive
11,Nc1ccc(N=Nc2ccc(-c3ccc(N=Nc4c(S(=O)(=O)O)cc5cc(S(=O)(=O)O)c(N=Nc6ccccc6)c(O)c5c4N)cc3)cc2)c(N)c1,5.56 µM (active)
12,CC(C)(C)c1cc([N+](=O)[O-])cc([N+](=O)[O-])c1O,inactive
13,COCCOCCO,inactive
14,CCC(COC(=O)c1cc(OC)c(OC)c(OC)c1)(c1ccccc1)N(C)C (configuration not stated),inactive
15,C=CC(=O)OC,inactive
16,CC(C)(C)C(O)C(Oc1ccc(Cl)cc1)n1cncn1 (configuration not stated),18.6 µM (active)
17,CCCCCCCCCCOC(=O)c1ccccc1C(=O)OCCCCCCCCCC,inactive
18,C=CCN1CC[C@]23c4c5ccc(O)c4O[C@H]2C(=O)CC[C@@]3(O)[C@H]1C5,inactive
